Reference: PubChem BioAssay AID1159580 (chemical genetic matrix, 2015)
Out of some 5,500 compounds screened, about 2,000 (36%) were called active. Another 18% or so got no clear call; they are omitted. Cut-off read from the data, not from the text of the source: active = normalized growth mostly below about 0.91 (no sharp cut-off); inconclusive = no clear call, values can overlap the other calls; inactive = mostly above about 0.92. This is one part of the list.

Test: chemical genetic growth profiling, strain panel (AID 1159580);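 note: tested at 20 µM; growth read once vehicle control cultures reached saturation at 30 °C; 1 = growth at the plate median or of vehicle wells; lower values mean less growth of the strain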
Conditions: growth OD
[1] = S. cerevisiae deletion strains, locus YDR150W, strain NUM1, hits give low values
[2] = S. cerevisiae deletion strains, locus YMR263W, strain SAP30, hits give low values
[3] = S. cerevisiae deletion strains, locus YMR307W, strain GAS1, hits give low values
[4] = S. cerevisiae deletion strains, locus YPL055C, strain LGE1, hits give low values
[5] = S. cerevisiae deletion strains, locus YPL241C, strain CIN2, hits give low values

Measured: normalized growth

CCCc1c(OCCCCc2nn[nH]n2)ccc(C(C)=O)c1O
inactive: S. cerevisiae deletion strains, locus YAL013W, strain DEP1, hits give low values 1.01 | S. cerevisiae deletion strains, locus YBR021W, strain FUR4, hits give low values 1.03 | S. cerevisiae deletion strains, locus YBR229C, strain ROT2, hits give low values 1.01 | S. cerevisiae deletion strains, locus YCL029C, strain bik1, hits give low values 0.997 | S. cerevisiae deletion strains, locus YDL035C, strain GPR1, hits give low values 1.02 | S. cerevisiae deletion strains, locus YDL074C, strain BRE1, hits give low values 1.06 | S. cerevisiae deletion strains, locus YDL101C, strain DUN1, hits give low values 1.02 | S. cerevisiae deletion strains, locus YDL134C, strain PPH21, hits give low values 1.01 | S. cerevisiae deletion strains, locus YDL185W, strain tfp1, hits give low values 0.968 | S. cerevisiae deletion strains, locus YDL192W, strain arf1, hits give low values 0.995 | S. cerevisiae deletion strains, locus YDR101C, strain arx1, hits give low values 0.991 | [1] 1.01 | S. cerevisiae deletion strains, locus YDR162C, strain NBP2, hits give low values 1.01 | S. cerevisiae deletion strains, locus YDR318W, strain mcm21, hits give low values 0.993 | S. cerevisiae deletion strains, locus YDR388W, hits give low values 0.993 | S. cerevisiae deletion strains, locus YDR502C, strain sam2, hits give low values 1.01 | S. cerevisiae deletion strains, locus YEL061C, strain CIN8, hits give low values 1.01 | S. cerevisiae deletion strains, locus YER110C, hits give low values 0.977 | S. cerevisiae deletion strains, locus YER155C, strain BEM2, hits give low values 1.01 | S. cerevisiae deletion strains, locus YER167W, strain BCK2, hits give low values 1.01 | S. cerevisiae deletion strains, locus YGL078C, strain dbp3, hits give low values 0.996 | S. cerevisiae deletion strains, locus YGL086W, strain mad1, hits give low values 1 | S. cerevisiae deletion strains, locus YGL248W, strain PDE1, hits give low values 1.01 | S. cerevisiae deletion strains, locus YGR078C, strain PAC10, hits give low values 1.01 | S. cerevisiae deletion strains, locus YGR135W, strain pre9, hits give low values 1 | S. cerevisiae deletion strains, locus YGR229C, strain SMI1, hits give low values 1.03 | S. cerevisiae deletion strains, locus YGR252W, strain gcn5, hits give low values 0.934 | S. cerevisiae deletion strains, locus YHR030C, strain SLT2, hits give low values 1.01 | S. cerevisiae deletion strains, locus YHR079C, strain IRE1 (second series), hits give low values 0.992 | S. cerevisiae deletion strains, locus YHR094C, strain hxt1, hits give low values 0.992 | S. cerevisiae deletion strains, locus YHR129C, strain ARP1, hits give low values 1.01 | S. cerevisiae deletion strains, locus YHR200W, strain rpn10, hits give low values 0.987 | S. cerevisiae deletion strains, locus YIL066C, strain RNR3, hits give low values 1.02 | S. cerevisiae deletion strains, locus YIL073C, strain SPO22, hits give low values 1.03 | S. cerevisiae deletion strains, locus YIL125W, strain kgd1, hits give low values 1 | S. cerevisiae deletion strains, locus YIR030C, strain dcg1, hits give low values 0.995 | S. cerevisiae deletion strains, locus YJL095W, strain BCK1, hits give low values 1.02 | S. cerevisiae deletion strains, locus YJL134W, strain LCB3, hits give low values 1.01 | S. cerevisiae deletion strains, locus YJL168C, strain set2, hits give low values 0.993 | S. cerevisiae deletion strains, locus YJL187C, strain SWE1 (second series), hits give low values 1.01 | S. cerevisiae deletion strains, locus YJR043C, strain POL32, hits give low values 0.984 | S. cerevisiae deletion strains, locus YJR075W, strain HOC1, hits give low values 1.02 | S. cerevisiae deletion strains, locus YKL009W, strain mrt4, hits give low values 1.02 | S. cerevisiae deletion strains, locus YKL068W, hits give low values 0.999 | S. cerevisiae deletion strains, locus YKL085W, strain MDH1 (second series), hits give low values 0.999 | S. cerevisiae deletion strains, locus YKL085W, strain MDH1, hits give low values 0.999 | S. cerevisiae deletion strains, locus YKL190W, strain CNB1, hits give low values 1.01 | S. cerevisiae deletion strains, locus YKR001C, strain vps1, hits give low values 0.957 | S. cerevisiae deletion strains, locus YLR039C, strain RIC1, hits give low values 1.05 | S. cerevisiae deletion strains, locus YLR058C, strain SHM2, hits give low values 1.01 | S. cerevisiae deletion strains, locus YLR102C, strain apc9, hits give low values 0.997 | S. cerevisiae deletion strains, locus YLR262C, strain YPT6, hits give low values 1.08 | S. cerevisiae deletion strains, locus YLR268W, strain sec22, hits give low values 0.994 | S. cerevisiae deletion strains, locus YLR330W, strain CHS5, hits give low values 1.01 | S. cerevisiae deletion strains, locus YLR342W, strain FKS1 (second series), hits give low values 0.975 | S. cerevisiae deletion strains, locus YLR371W, strain rom2, hits give low values 0.989 | S. cerevisiae deletion strains, locus YLR418C, strain cdc73, hits give low values 0.984 | S. cerevisiae deletion strains, locus YML016C, strain PPZ1, hits give low values 1.01 | S. cerevisiae deletion strains, locus YML032C, strain rad52, hits give low values 0.995 | S. cerevisiae deletion strains, locus YML124C, strain tub3, hits give low values 0.996 | S. cerevisiae deletion strains, locus YMR078C, strain ctf18, hits give low values 0.994 | S. cerevisiae deletion strains, locus YMR223W, strain ubp8, hits give low values 0.991 | [2] 1.01 | [3] 1.01 | S. cerevisiae deletion strains, locus YNL067W, strain RPL9B, hits give low values 1.01 | S. cerevisiae deletion strains, locus YNL128W, strain TEP1, hits give low values 1.01 | S. cerevisiae deletion strains, locus YNL153C, strain GIM3, hits give low values 1.01 | S. cerevisiae deletion strains, locus YNL233W, strain BNI4, hits give low values 1.01 | S. cerevisiae deletion strains, locus YNL250W, strain rad50, hits give low values 0.996 | S. cerevisiae deletion strains, locus YNL271C, strain bni1, hits give low values 0.997 | S. cerevisiae deletion strains, locus YNL298W, strain CLA4, hits give low values 0.997 | S. cerevisiae deletion strains, locus YNL307C, strain MCK1, hits give low values 0.993 | S. cerevisiae deletion strains, locus YNL322C, strain KRE1, hits give low values 1.01 | S. cerevisiae deletion strains, locus YNR052C, strain pop2, hits give low values 0.981 | S. cerevisiae deletion strains, locus YOL006C, strain TOP1, hits give low values 1.09 | S. cerevisiae deletion strains, locus YOL012C, strain htz1 1.54 | S. cerevisiae deletion strains, locus YOL147C, strain pex11, hits give low values 0.989 | S. cerevisiae deletion strains, locus YOR061W, strain CKA2, hits give low values 1.01 | S. cerevisiae deletion strains, locus YOR069W, strain VPS5, hits give low values 1 | S. cerevisiae deletion strains, locus YOR136W, strain idh2, hits give low values 0.986 | S. cerevisiae deletion strains, locus YOR144C, strain elg1, hits give low values 0.994 | S. cerevisiae deletion strains, locus YOR184W, strain ser1, hits give low values 0.992 | S. cerevisiae deletion strains, locus YOR316C, strain cot1, hits give low values 1 | [4] 1.03 | [5] 1 | S. cerevisiae deletion strains, locus YPR119W, strain clb2, hits give low values 0.992 | S. cerevisiae deletion strains, locus YPR141C, strain kar3, hits give low values 1.01 | S. cerevisiae deletion strains, locus YPR163C, strain tif3, hits give low values 0.986 | S. cerevisiae deletion strains, locus YPR167C, strain met16, hits give low values 0.992 | S. cerevisiae deletion strains, strain wtn01, hits give low values 0.993 | S. cerevisiae strains, strain wild type, hits give low values 1.01

CCC1(O)CC2CN(CCc3c([nH]c4ccccc34)[C@@](C(=O)OC)(c3cc4c(cc3OC)N(C)C3[C@]45CCN4CC=C[C@@](CC)([C@@H](OC(C)=O)[C@]3(O)C(=O)OC)[C@H]45)C2)C1 (some centres undefined)
inactive: S. cerevisiae deletion strains, locus YAL040C, strain CLN3, hits give low values 1 | S. cerevisiae deletion strains, locus YCL061C, strain MRC1 (second series), hits give low values 1 | [1] 1.01 | S. cerevisiae deletion strains, locus YDR363W, strain ESC2, hits give low values 0.993 | S. cerevisiae deletion strains, locus YER002W, strain NOP16, hits give low values 1.06 | [2] 0.996 | [3] 0.985 | S. cerevisiae deletion strains, locus YNL175C, strain NOP13, hits give low values 1.02 | S. cerevisiae deletion strains, locus YNL197C, strain WHI3, hits give low values 1.03 | S. cerevisiae deletion strains, locus YNL224C, strain SQS1, hits give low values 1.04 | S. cerevisiae deletion strains, locus YOR083W, strain WHI5 (second series), hits give low values 1.07 | [4] 1.01 | [5] 0.994
